Data on 39 compounds can be found in PubChem BioAssay (EPA / NIEHS).

Structures are written as SMILES. Results filed as inconclusive are left out. Activity calls are given as the source filed them. The calls were made as follows: active = hit-call score of the fitted dose curve at least 0.9, where 1 is the maximum; inconclusive = response in the unintended direction; inactive = score below 0.9.

Sequence of Cellular tumor antigen p53 (Homo sapiens) (P04637 whole entry, looked up): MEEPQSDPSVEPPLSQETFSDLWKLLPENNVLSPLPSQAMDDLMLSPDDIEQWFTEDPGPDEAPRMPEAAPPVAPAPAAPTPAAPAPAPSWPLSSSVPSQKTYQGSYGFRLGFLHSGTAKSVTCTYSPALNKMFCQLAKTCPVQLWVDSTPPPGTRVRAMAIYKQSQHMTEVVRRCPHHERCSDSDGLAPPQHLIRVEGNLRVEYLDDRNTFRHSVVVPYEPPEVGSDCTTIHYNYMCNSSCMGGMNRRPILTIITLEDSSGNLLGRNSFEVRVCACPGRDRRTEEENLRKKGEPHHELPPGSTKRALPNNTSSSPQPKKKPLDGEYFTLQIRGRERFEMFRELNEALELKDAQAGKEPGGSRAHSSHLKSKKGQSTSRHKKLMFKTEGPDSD

The target in one test is Cellular tumor antigen p53 (Homo sapiens) (UniProt P04637). Put plainly: TOX21_p53_BLA_p5_ratio: Tox21 HCT-116 p53 Agonism Beta-lactamase Assay, Ratio, Phase 5 (AID 2283599). The method in brief:
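HCT-116 p53-bla cells (4000/well) plated 5 h, dosed with compound (217-fold DMSO dilution) for 16 h at 37 C; CCF4-AM substrate 2 h at room temperature. Activity is the 460/530 nm emission ratio (405 nm excitation), fitted in gain-of-signal direction versus DMSO.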
On to `O=C(O)c1cc2ccccc2c(Cc2c(O)c(C(=O)O)cc3ccccc23)c1O`, for which the result was inactive.

Regarding `NS(=O)(=O)c1cc2c(cc1Cl)NC(CSCc1ccccc1)=NS2(=O)=O`, the outcome was inactive.

As for `O=c1[nH]cnc2ccccc12`, the outcome was inactive.

Consider `CS(=O)(=O)c1ccc([C@@H](O)[C@@H](CF)NC(=O)C(Cl)Cl)cc1`, for which the result was inactive.

For `CN1C(C)(C)CCCC1(C)C`, the result was inactive.

On to `Cn1c(=O)c2c(ncn2CC(O)CO)n(C)c1=O` (centres undefined), for which the outcome was inactive.

On to `O=C1c2c(O)cccc2C([C@@H]2O[C@H](CO)[C@@H](O)[C@H](O)[C@H]2O)c2cc(CO)cc(O)c21` (some centres undefined), for which the outcome was inactive.

As to `Nc1c(NC/C=C\COc2cc(CN3CCCCC3)ccn2)c(=O)c1=O`, the result was inactive.

Consider `O=C1C=CCCC1`, for which the result was inactive.

Take `O=P(O)(O)C(O)(Cc1cnc2ccccn12)P(=O)(O)O`: the outcome was inactive.

With `NC(=S)Nc1cccc2ccccc12`, the result was inactive.

For `CC(=O)N(CC(C)C(=O)O)c1c(I)cc(I)c(N)c1I` (centres undefined), the result was inactive.

Turning to `CC1(C)[C@@H](OC(=O)CCC(=O)O)CC[C@]2(C)[C@H]3C(=O)C=C4[C@@H]5C[C@@](C)(C(=O)O)CC[C@]5(C)CC[C@@]4(C)[C@]3(C)CC[C@@H]12`, the result was inactive.

Turning to `CN1C(CCl)Nc2cc(Cl)c(S(N)(=O)=O)cc2S1(=O)=O` (centres undefined), the outcome was inactive.

On to `O=C(CCC1CCN(Cc2ccccc2)CC1)c1ccc2c(c1)NCCCC2`, for which the outcome was inactive.

Turning to `CC(=O)CC(c1ccc([N+](=O)[O-])cc1)c1c(O)c2ccccc2oc1=O` (centres undefined), the result was inactive.

As to `Cn1ccc2cc3c(cc21)CCN3C(=O)Nc1cccnc1`, the outcome was inactive.

With `Cc1cccc(Nc2ccncc2S(=O)(=O)NC(=O)NC(C)C)c1`, the result was inactive.

As to `COc1ccccc1OCCNCC(O)COc1cccc2[nH]c3ccccc3c12` (centres undefined), the outcome was inactive.

Regarding `Cc1ccc(C(C)NC(=O)[C@@H](NC(=O)OC(C)C)C(C)C)cc1` (some centres undefined), the result was inactive.

Turning to `O=C1c2ccccc2CN2C(=O)c3ccccc3CN12`, the outcome was inactive.

System in a further test: not listed separately
Description: TOX21_p53_BLA_p5_viability: Viability Assessment in the Tox21 HCT-116 p53 Agonism Beta-lactamase Assay, Phase 5 (AID 2283600). The gist of the method: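 Workflow: seed 4000 cells per well, wait 5 h, add compounds (DMSO, 217-fold dilution), incubate 16 h, load CCF4-AM 2 h, add CellTiter-Glo, read luminescence after 30 min.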
With `Nc1ccc2c3c(cccc13)-c1ccccc1-2`, the outcome was inactive.

Turning to `O=C(O)c1cc2ccccc2c(Cc2c(O)c(C(=O)O)cc3ccccc23)c1O`, the compound was classed as inactive.

Turning to `O=c1[nH]cnc2ccccc12`, the result was inactive.

In the case of `CNS(=O)(=O)CCc1ccc2[nH]cc(C3CCN(C)CC3)c2c1`, the result was inactive.

On to `CC(=O)Nc1cccc(C)c1`, for which the result was inactive.

For the compound `CN1C(C)(C)CCCC1(C)C`, the call was inactive.

`O=C1c2c(O)cccc2C([C@@H]2O[C@H](CO)[C@@H](O)[C@H](O)[C@H]2O)c2cc(CO)cc(O)c21` (some centres undefined): the outcome was inactive.

As for `CCCNCC(O)COc1ccccc1C(=O)CCc1ccccc1` (centres undefined), the outcome was inactive.

As to `O=C1C=CCCC1`, the result was inactive.

`Cc1cc(-c2ccc(N=Nc3c(S(=O)(=O)O)cc4cc(S(=O)(=O)O)cc(N)c4c3O)c(C)c2)ccc1N=Nc1c(S(=O)(=O)O)cc2cc(S(=O)(=O)O)cc(N)c2c1O`: the compound was classed as inactive.

Turning to `C[C@]12CCC(=O)C=C1CC[C@@H]1[C@@H]2[C@@H](O)C[C@@]2(C)[C@H]1CC[C@]2(O)C(=O)COC(=O)CCC(=O)O`, the outcome was inactive.

In the case of `Clc1ccccc1-c1nc(-c2ccncc2)no1`, the call was inactive.

For the compound `CC(C)(C)C(=O)Oc1ccc(S(=O)(=O)Nc2ccccc2C(=O)NCC(=O)O)cc1`, the outcome was inactive.

Regarding `CC1(C)[C@@H](OC(=O)CCC(=O)O)CC[C@]2(C)[C@H]3C(=O)C=C4[C@@H]5C[C@@](C)(C(=O)O)CC[C@]5(C)CC[C@@]4(C)[C@]3(C)CC[C@@H]12`, the compound was classed as inactive.

For `CNCCCN1c2ccccc2CCc2ccccc21`, the call was inactive.

Consider `O=C(CCC1CCN(Cc2ccccc2)CC1)c1ccc2c(c1)NCCCC2`, for which the call was inactive.

As to `Nc1nc2c(ncn2CCC(CO)CO)c(=O)[nH]1`, the outcome was inactive.

On to `Cc1cccc(Nc2ccncc2S(=O)(=O)NC(=O)NC(C)C)c1`, for which the call was inactive.

Consider `CCC(C)(C)C(=O)O`, for which the result was inactive.

In the case of `Cc1ccc(C(C)NC(=O)[C@@H](NC(=O)OC(C)C)C(C)C)cc1` (some centres undefined), the compound was called inactive.

In the case of `O=C(O)c1ccc(CO)o1`, the outcome was inactive.

On to `CCOC(=O)NCCC[Si](OCC)(OCC)OCC`, for which the compound was called inactive.

A further test concerns the target Cellular tumor antigen p53 (Homo sapiens) (UniProt P04637). Description: TOX21_p53_BLA_p4_ratio: Tox21 HCT-116 p53 Agonism Beta-lactamase Assay, Ratio, Phase 4 (AID 2283601). The method in brief: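 HCT-116 p53 beta-lactamase reporter cells (4000/well) preincubated 5 h, then compound (217-fold dilution of DMSO stock) for 16 h at 37C. CCF4-AM substrate added 2 h at room temperature; 460/530 nm emission ratio fitted upward versus DMSO.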
Take `Cc1onc(-c2ccccc2)c1C(=O)N[C@@H]1C(=O)N2[C@@H]1SC(C)(C)[C@@H]2C(=O)O`: the outcome was inactive.

On to `c1ccc(COCc2ccccc2)cc1`, for which the result was inactive.

Regarding `O=C(O)c1cc2ccccc2c(Cc2c(O)c(C(=O)O)cc3ccccc23)c1O`, the result was inactive.

Regarding `O=c1[nH]cnc2ccccc12`, the result was inactive.

`CNS(=O)(=O)CCc1ccc2[nH]cc(C3CCN(C)CC3)c2c1`: the result was inactive.

For `CC(=O)Nc1cccc(C)c1`, the result was inactive.

In the case of `OC1OC[C@@H](O)[C@H](O)[C@@H]1O` (some centres undefined), the outcome was inactive.

Turning to `Cn1c(=O)c2c(ncn2CC(O)CO)n(C)c1=O` (centres undefined), the outcome was inactive.

On to `O=C1c2c(O)cccc2C([C@@H]2O[C@H](CO)[C@@H](O)[C@H](O)[C@H]2O)c2cc(CO)cc(O)c21` (some centres undefined), for which the outcome was inactive.

Take `C[C@]12CCC(=O)C=C1CC[C@@H]1[C@@H]2[C@@H](O)C[C@@]2(C)[C@H]1CC[C@]2(O)C(=O)COC(=O)CCC(=O)O`: the outcome was inactive.

Regarding `NC(=S)Nc1cccc2ccccc12`, the outcome was inactive.

As to `CC(C)(C)C(=O)Oc1ccc(S(=O)(=O)Nc2ccccc2C(=O)NCC(=O)O)cc1`, the outcome was inactive.

In the case of `CC(=O)N(CC(C)C(=O)O)c1c(I)cc(I)c(N)c1I` (centres undefined), the outcome was inactive.

In the case of `CNCCCN1c2ccccc2CCc2ccccc21`, the outcome was inactive.

Regarding `CN1C(CCl)Nc2cc(Cl)c(S(N)(=O)=O)cc2S1(=O)=O` (centres undefined), the result was inactive.

Take `O=C1NC2CCCCN2C12CCN(CCCN1c3ccccc3CCc3ccc(Cl)cc31)CC2` (centres undefined): the result was inactive.

`O=C(CCC1CCN(Cc2ccccc2)CC1)c1ccc2c(c1)NCCCC2`: the outcome was inactive.

For the compound `CC(=O)CC(c1ccc([N+](=O)[O-])cc1)c1c(O)c2ccccc2oc1=O` (centres undefined), the result was inactive.

For the compound `Cn1ccc2cc3c(cc21)CCN3C(=O)Nc1cccnc1`, the result was inactive.

Turning to `Cc1cccc(Nc2ccncc2S(=O)(=O)NC(=O)NC(C)C)c1`, the outcome was inactive.

Usually AC50 stands for the concentration giving half of the maximal activity seen. For `COc1ccccc1OCCNCC(O)COc1cccc2[nH]c3ccccc3c12` (centres undefined), the concentration at half-maximal activity (AC50) is 41.9 µM (active).

As for `CCC(C)(C)C(=O)O`, the result was inactive.

Consider `Cc1ccc(C(C)NC(=O)[C@@H](NC(=O)OC(C)C)C(C)C)cc1` (some centres undefined), for which the outcome was inactive.

Turning to `O=C(CCCCCCCCC#CI)Oc1ccccc1`, the result was inactive.

Turning to `O=C(O)c1ccc(CO)o1`, the result was inactive.

On to `O=C1c2ccccc2CN2C(=O)c3ccccc3CN12`, for which the result was inactive.
